The results in this text go back to PubChem BioAssay.

Molecules are shown by their SMILES. The source made the active and inactive calls. Unless noted, no rule for the calls is given here.

Assay [1] has as its system Wnt5a (protein binding on small-molecule microarray). The assay is described as follows: Wnt5a binders on small-molecule microarray, primary screen, biophysical, 635/667 nm fluorescence (AID 1142).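 Also: fluorescence read at 667 nm with signal to noise per printed feature.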 The note with it: 635 nm fluorescence, higher = more signal.
The nature of assay [2]: cell viability in Huh7 cells, primary screen, cytotoxicity control for HCV replication inhibitor project, CellTiter-Glo luminescence, basal, 48 h (AID 1143).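 Also: Huh7 hepatoma cells carrying a hepatitis C replication reporter with no stimulus; test concentration not given here.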 The note with it: Huh7 HCV replicon, higher = more signal, called active from +8 up or from −8 down. Background: In ATP-based viability assays light output follows the ATP content of the culture.
Assay [3] in a line: P. aeruginosa biofilm formation inhibitors, primary screen, PAO1 strain, BacTiter-Glo luminescence, LB-PBS (AID 1144). The note with it: 12 h, higher = more signal.
The nature of assay [4]: CREB reporter modulators without forskolin, primary screen, cell-based, PC12, CRE-LacZ reporter, unstimulated (AID 1145). The note with it: no forskolin, luminescence, 4.5 h, higher = more signal, called active from +8 up or from −8 down.
Assay [5] can be described thus: CREB reporter modulators under forskolin, primary screen, cell-based, PC12, CRE-LacZ reporter, forskolin-stimulated (AID 1146).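 Also: PC12 cells with 6xCRE LacZ reporter stimulated by forskolin 10 µM; beta-galactosidase reporter signal reflecting CREB driven transcription.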 The note with it: luminescence, 4.5 h, higher = more signal, called active from +8 up or from −8 down.
Assay [6] concerns the target Streptavidin (Streptomyces avidinii) (UniProt P22629). The assay is described as follows: streptavidin binders on small-molecule microarray, primary screen, artefact control for SMM compound annotation, biophysical, 635/667 nm fluorescence (AID 1147).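 Also: signal reflects streptavidin binding to arrayed compounds as a control protein.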 The note with it: streptavidin binding, higher = more signal.
Assay [7] can be described thus: small-molecule binders of probe aInhba, primary screen, biochemical, small-molecule microarray, 635/667 nm fluorescence (AID 1148).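 Also: score merges 667nm spot fluorescence with signal-to-noise for antibody binding to printed compounds.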 The note with it: higher = more signal.
In assay [8] the target is Torsin-1A (Homo sapiens) (UniProt O14656). The assay is described as follows: torsin A binders from cell lysate, primary screen, small-molecule microarray, wild-type, 635/667 nm (AID 1149). The note with it: COS7 hTOR1A-WT lysate, 635 nm fluorescence, higher = more signal.
For assay [9] the target is unchanged. The assay can be described thus: small-molecule binders of mutant TOR1A in lysate, primary screen, cell lysate, small-molecule microarray, COS7 lysate, 635/667 nm fluorescence (AID 1150).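 Also: score pools 667 nm emission and signal to noise measuring lysate protein binding.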 The note with it: COS7 hTOR1A mutant lysate, 635 nm fluorescence, higher = more signal.
Assay [10] relates to Sonic hedgehog protein (Shh). The assay can be described thus: small-molecule binders of Shh protein, primary screen, biochemical, small-molecule microarray, 635/667 nm fluorescence (AID 1151).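 Also: Shh protein binding to compounds spotted on small-molecule microarray slides; score combines spot fluorescence intensity with signal-to-noise across triplicate slides.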 The note with it: small-molecule microarray binding, 635 nm fluorescence; higher = more signal.
Assay [11] is described as follows: E. coli DRC41 culture turbidity changes, primary screen, E. coli filamentation inducer project, strain DRC41, OD650, 48 h (AID 1152).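 Also: E. coli MC1000 strain DRC41 lacking acrAB efflux pump and sulA.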 The note with it: E. coli DRC41 (acrAB sulA), higher = more signal, called active from +8 up or from −8 down.
A short description of assay [12]: small-molecule binders of probe aLefty1, primary screen, biochemical, small-molecule microarray, 635/667 nm fluorescence (AID 1153).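 Also: score merges spot fluorescence with signal-to-noise ratio from the scanned slide images.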 The note with it: higher = more signal.
Assay [13] is described as follows: PSAC antagonists in infected red cells, primary screen, cell-based, P. falciparum Indochina, OD700, 1 h (AID 1154). The note with it: P. falciparum Indochina infected RBC osmotic lysis, higher = more signal, called active from +8 up or from −8 down.
Assay [14] can be described thus: PSAC antagonists in infected red cells, primary screen, cell-based, P. falciparum Indochina, OD700, 2 h (AID 1155).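 Also: lysis reports solute entry through the parasite surface anion channel PSAC; channel blockers reduce lysis of infected cells.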 The note with it: P. falciparum Indochina infected erythrocytes, osmotic lysis OD700; higher = more signal, called active from +8 up or from −8 down.
A short description of assay [15]: osmotic lysis modulators in infected erythrocytes, primary screen, PSAC antagonist project, cell-based, P. falciparum Indochina, OD700, 3 h (AID 1156). The note with it: higher = more signal, called active from +8 up or from −8 down.
The nature of assay [16]: PSAC antagonists in infected red cells, primary screen, cell-based, P. falciparum Indochina, OD700, 18 h (AID 1157). The note with it: P. falciparum Indochina infected erythrocytes, osmotic lysis OD700, 18 h; higher = more signal, called active from +8 up or from −8 down.
Assay [17] is described as follows: modulators of S6 phosphorylation in cells, primary screen, cell-based, A549, cytoblot, luminescence, serum-stimulated (AID 1158).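 Also: serum-stimulated A549 lung adenocarcinoma cells; signal is phosphorylated S6 detected by cytoblot immunostaining with HRP secondary.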 The note with it: A549 phospho-S6 cytoblot, 5 h, higher = more signal.
The target of assay [18] is NADPH oxidase 2 (Homo sapiens) (UniProt P04839). The assay is described as follows: NOX2-dependent H2O2 signal modulators, primary screen, NOX inhibitor project, cell-based, HEK293-NOX2, PMA-stimulated, Amplex Red fluorescence (AID 1159). Also: test concentration not given here. The note with it: 45 min, higher = more signal, called active from +8 up or from −8 down.
Assay [19] concerns the target NADPH oxidase 4 (Homo sapiens) (UniProt Q9NPH5). The assay can be described thus: NOX4-dependent H2O2 signal modulators, primary screen, NOX inhibitor project, cell-based, HEK293-NOX4, tetracycline-induced, Amplex Red fluorescence (AID 1160). The note with it: 45 min, higher = more signal, called active from +8 up or from −8 down.
Assay [20] addresses NADPH oxidase 5 (Homo sapiens) (UniProt Q96PH1). The assay is described as follows: NOX5-dependent H2O2 signal modulators, primary screen, NOX inhibitor project, cell-based, HEK293-NOX5, Amplex Red fluorescence (AID 1161). The note with it: HEK293-NOX5, ionomycin, 45 min, higher = more signal.

Streptavidin (Streptomyces avidinii), sequence (P22629 whole entry, looked up): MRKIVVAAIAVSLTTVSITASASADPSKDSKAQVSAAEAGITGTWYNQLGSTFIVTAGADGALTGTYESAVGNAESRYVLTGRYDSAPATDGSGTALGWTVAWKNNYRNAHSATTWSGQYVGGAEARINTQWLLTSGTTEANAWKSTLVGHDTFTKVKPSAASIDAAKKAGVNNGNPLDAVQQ
NADPH oxidase 5 (Homo sapiens), sequence (Q96PH1 whole entry, looked up): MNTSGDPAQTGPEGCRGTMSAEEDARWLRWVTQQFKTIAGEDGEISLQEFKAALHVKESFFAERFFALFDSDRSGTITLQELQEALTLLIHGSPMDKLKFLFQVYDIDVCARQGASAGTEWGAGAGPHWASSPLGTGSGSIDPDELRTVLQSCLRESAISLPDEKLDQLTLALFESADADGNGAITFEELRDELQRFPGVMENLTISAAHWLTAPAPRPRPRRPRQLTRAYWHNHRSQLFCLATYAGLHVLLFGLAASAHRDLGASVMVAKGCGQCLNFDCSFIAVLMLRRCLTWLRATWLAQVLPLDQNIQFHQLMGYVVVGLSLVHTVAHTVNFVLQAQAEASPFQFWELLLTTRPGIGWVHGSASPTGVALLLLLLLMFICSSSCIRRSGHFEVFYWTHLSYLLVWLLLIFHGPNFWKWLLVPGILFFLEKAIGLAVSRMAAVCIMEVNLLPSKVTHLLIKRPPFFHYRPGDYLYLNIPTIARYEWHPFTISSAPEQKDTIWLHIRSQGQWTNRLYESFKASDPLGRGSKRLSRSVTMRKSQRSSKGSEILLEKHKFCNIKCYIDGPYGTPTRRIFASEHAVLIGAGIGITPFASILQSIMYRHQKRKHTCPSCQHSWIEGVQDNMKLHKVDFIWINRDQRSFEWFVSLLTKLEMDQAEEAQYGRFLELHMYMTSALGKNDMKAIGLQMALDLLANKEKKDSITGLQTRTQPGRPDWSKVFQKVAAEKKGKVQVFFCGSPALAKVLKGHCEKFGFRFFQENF
Torsin-1A (Homo sapiens), sequence (O14656 whole entry, looked up): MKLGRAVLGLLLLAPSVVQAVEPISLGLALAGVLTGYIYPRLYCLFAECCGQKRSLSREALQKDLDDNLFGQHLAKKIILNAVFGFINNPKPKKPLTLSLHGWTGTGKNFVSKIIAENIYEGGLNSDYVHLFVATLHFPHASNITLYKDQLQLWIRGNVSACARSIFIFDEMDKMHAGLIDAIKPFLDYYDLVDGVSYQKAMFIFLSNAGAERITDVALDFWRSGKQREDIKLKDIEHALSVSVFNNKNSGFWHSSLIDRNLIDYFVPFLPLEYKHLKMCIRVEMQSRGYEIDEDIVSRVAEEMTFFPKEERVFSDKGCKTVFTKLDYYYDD
NADPH oxidase 2 (Homo sapiens), sequence (P04839 whole entry, looked up): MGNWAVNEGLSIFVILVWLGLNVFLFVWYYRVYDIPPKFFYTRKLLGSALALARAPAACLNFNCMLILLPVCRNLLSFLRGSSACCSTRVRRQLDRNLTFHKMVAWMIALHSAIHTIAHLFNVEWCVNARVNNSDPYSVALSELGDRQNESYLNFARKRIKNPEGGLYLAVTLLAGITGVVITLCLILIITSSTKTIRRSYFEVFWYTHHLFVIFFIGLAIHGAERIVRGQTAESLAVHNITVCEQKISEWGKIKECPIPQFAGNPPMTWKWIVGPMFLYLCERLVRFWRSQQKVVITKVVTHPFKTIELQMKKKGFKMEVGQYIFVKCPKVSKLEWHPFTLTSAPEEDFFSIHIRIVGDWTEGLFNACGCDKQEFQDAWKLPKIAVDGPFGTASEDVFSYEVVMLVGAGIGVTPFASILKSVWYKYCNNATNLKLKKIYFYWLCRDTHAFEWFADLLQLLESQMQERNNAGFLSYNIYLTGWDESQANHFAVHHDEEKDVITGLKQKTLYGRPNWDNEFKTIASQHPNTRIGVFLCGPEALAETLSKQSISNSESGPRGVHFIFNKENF
NADPH oxidase 4 (Homo sapiens), sequence (Q9NPH5 whole entry, looked up): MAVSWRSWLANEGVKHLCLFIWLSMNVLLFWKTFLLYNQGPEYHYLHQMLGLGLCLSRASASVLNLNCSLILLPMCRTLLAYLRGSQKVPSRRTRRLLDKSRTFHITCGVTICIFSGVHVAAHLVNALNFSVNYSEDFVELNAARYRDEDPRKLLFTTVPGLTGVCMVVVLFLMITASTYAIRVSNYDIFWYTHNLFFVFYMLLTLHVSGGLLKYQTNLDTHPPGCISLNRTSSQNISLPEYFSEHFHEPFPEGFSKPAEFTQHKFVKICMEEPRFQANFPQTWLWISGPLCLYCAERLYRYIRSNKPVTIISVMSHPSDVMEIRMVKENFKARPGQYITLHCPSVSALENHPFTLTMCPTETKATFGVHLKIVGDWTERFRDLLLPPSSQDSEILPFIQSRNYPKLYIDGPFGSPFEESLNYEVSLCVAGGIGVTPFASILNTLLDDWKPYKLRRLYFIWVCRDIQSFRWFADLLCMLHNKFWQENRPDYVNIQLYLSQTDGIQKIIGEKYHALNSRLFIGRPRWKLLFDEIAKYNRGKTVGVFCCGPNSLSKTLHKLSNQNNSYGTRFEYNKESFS

On to `CCOc1cc(C(O)C2C=CC3C(=O)N(C)C(=O)C3N2Nc2ccccc2)ccc1O` (stereo not given), for which the composite z-score in assay [1] was 0.297; in assay [6], 0.702; in assay [7], -0.0297; in assay [8], 0.526; in assay [9], 0.467; in assay [10], -0.485. In [12], this compound came in with a composite z-score of 0.0313. Moreover, the z-score in assay [2] is 0.559 (inactive); in assay [3], -0.947 (inactive); in [4] it was 0.626 (inactive); in assay [5], -0.276 (inactive); in assay [11], -0.353 (inactive); in assay [13], 0.453 (inactive). Also, the z-score in assay [14] was 1.45 (inactive); in assay [15], 0.42 (inactive); in assay [16] it was 1.42 (inactive); in assay [17] it was -1.01; in assay [18], -1.4 (inactive); in [19] it was -1.94 (inactive). The compound further gave a z-score in [20] of -1.78.

Regarding `O=C1O[C@@H](c2ccccc2)[C@@H](c2ccccc2)N2[C@@H](c3ccc(O)cc3)[C@]3(C(=O)Nc4ccc(C#CC5=CCCCC5)cc43)[C@@H](C(=O)NC[C@H](O)c3ccccc3)[C@H]12`, the composite z-score in assay [1] came out at 0.361; in [6] it was 0.212; in [7], 0.0833; in assay [8], 0.675; in [9] it was 0.677; in assay [10], 1.48. Besides, in assay [12], the composite z-score was 0.15. Further, the z-score in [2] was -3.48 (inactive); in [3], -1.16 (inactive); in assay [4], -0.0246 (inactive); in [5], -0.199 (inactive); in assay [11], 1.22 (inactive); in assay [13], 0.622 (inactive). The z-score in [14] was 0.347 (inactive); in assay [15], -0.853 (inactive); in assay [16] it was 0.933 (inactive); in assay [17], 0.0825; in assay [18] it was 1.22 (inactive); in assay [19] it was 0.53 (inactive). In addition, in assay [20], the z-score amounted to 0.909.

On to `COc1cccc(/C=C/C=O)c1`, for which the composite z-score in [1] was 0.279; in [6] it was -0.283; in [7] it was 0.156; in [8] it was 0.582; in assay [9], 0.351; in [10] it was 0.0757. Also, the composite z-score in assay [12] is 0.212. Besides, the z-score was -0.0204 (inactive) in assay [2]; -0.301 (inactive) in [3]; 0.0026 (inactive) in assay [4]; 0.599 (inactive) in assay [5]; 1.46 (inactive) in [11]; 0.206 (inactive) in assay [13]. Also, the z-score is -0.11 (inactive) in [14]; -0.648 (inactive) in [15]; -0.0641 (inactive) in assay [16]; 0.0159 in [17]; -0.759 (inactive) in assay [18]; -0.228 (inactive) in [19]. For the same compound, in [20], the z-score came to 0.985.

On to `CC(C)C[C@@H]1NC(=O)[C@@H]2C[C@H](C(=O)NCCCCCN)[C@H](c3ccc(O)cc3)N2C1=O`, for which the composite z-score in [1] was 0.329; in assay [6] it was 1.01; in assay [7], -0.171; in assay [8], 0.457; in assay [9], 0.465; in assay [10], 2.04. The compound also had a composite z-score in assay [12] of -0.463. Further, the z-score in assay [2] is -0.079 (inactive); in assay [3], -0.422 (inactive); in [4], 0.411 (inactive); in [5] it was 0.437 (inactive); in [11], -0.899 (inactive); in assay [13], 0.932 (inactive). Moreover, the z-score in assay [14] is -0.0263 (inactive); in assay [15], -0.302 (inactive); in [16] it was 0.0068 (inactive); in [17], -0.928; in assay [18] it was -0.125 (inactive); in assay [19], -1.36 (inactive). For the same compound, in assay [20], the z-score is 0.553.
